Source: PubChem
VP16 counter: VP16 counterscreen qHTS for inhibitors of ROR gamma transcriptional activity; Drosophila S2 Gal4-VP16 UAS-luciferase, luminescence, 20 h; Potency, µM (titrated, usually from 53.6 µM), inactives show at the highest dose activity, negative = inhibition, most hits filed as inhibitors; 310,000 compounds, 3.5% hits; AID 2546, 2010;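 note: Gal4-VP16 expression switched on by copper sulfate through the metallothionein promoter; potency is the fitted concentration of half-maximal effect; % is set by controls: 0 for no effect and ±100 for the full control effect; nearly all actives have a fitted effect of over 50% in size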
BCR signal inh: qHTS Assay to Find Inhibitors of Chronic Active B-Cell Receptor Signaling. ABC-DLBCL IkBa-CBG/CBR reporter, luminescence ratio, 4 h. AID 493014, 2011. Potency, µM (titrated, usually from 46.1 µM), for inactives: at the top dose activity change, negative = inhibition, hits mostly inhibitors. 340,000 compounds, 0.05% hits; active = well fitted inhibition curve with a large enough effect in the signal ratio, with a control signal flat, not every such curve was filed as active; inconclusive = small, poorly fitted or top-dose-only effect, or effect the other way, or a change in a side signal; the % refers to the signal ratio;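 note: potency is the fitted concentration of half-maximal effect; plate controls were basal doxycycline-induced cells for no effect and cells given 10 µM MG132 for full effect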
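Compounds up to 46 uM were incubated four hours with TMD8 cells whose green CBG68 luciferase is fused to IkappaBalpha; red CBR luminescence normalised the signal, and concentration-effect curves were fitted to fusion, red and ratio data.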
SW480 rerep: A quantitative high throughput screen for small molecules that induce DNA re-replication in SW480 colon adenocarcinoma cells; SW480 DNA re-replication, Hoechst DNA content imaging, 48 h; Potency, µM (titrated, usually from 46.1 µM), inactives show top-dose re-replication activation, most hits filed as activators; 340,000 compounds, 1.8% hits; AID 624297, 2012; note: potency is the fitted concentration of half-maximal effect; % of control where 0% means no effect; nearly all actives have a fitted effect of over 55% in size
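Readout is total intensity of Hoechst-stained nuclei, excited at 405 nm and collected at 500-530 nm. Compound treatment lasted 48 hr at 37 C in 5% CO2 before staining.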
RORg inh: qHTS for inhibitors of ROR gamma transcriptional activity | Potency, µM (series often up to 53.6 µM), for inactives: at the highest dose activity change, negative = inhibition, actives largely listed as inhibitors | AID 2551, 2010 | 310,000 compounds, 5.4% hits | Drosophila S2 Gal4-RORgamma UAS-luciferase reporter, 20 h; note: potency is the fitted concentration of half-maximal effect; % is set by controls: 0 for no effect and ±100 for the full control effect; nearly all actives have a fitted effect of over 60% in size
Target sequence (P51450 whole entry, looked up, the tested form may be a part): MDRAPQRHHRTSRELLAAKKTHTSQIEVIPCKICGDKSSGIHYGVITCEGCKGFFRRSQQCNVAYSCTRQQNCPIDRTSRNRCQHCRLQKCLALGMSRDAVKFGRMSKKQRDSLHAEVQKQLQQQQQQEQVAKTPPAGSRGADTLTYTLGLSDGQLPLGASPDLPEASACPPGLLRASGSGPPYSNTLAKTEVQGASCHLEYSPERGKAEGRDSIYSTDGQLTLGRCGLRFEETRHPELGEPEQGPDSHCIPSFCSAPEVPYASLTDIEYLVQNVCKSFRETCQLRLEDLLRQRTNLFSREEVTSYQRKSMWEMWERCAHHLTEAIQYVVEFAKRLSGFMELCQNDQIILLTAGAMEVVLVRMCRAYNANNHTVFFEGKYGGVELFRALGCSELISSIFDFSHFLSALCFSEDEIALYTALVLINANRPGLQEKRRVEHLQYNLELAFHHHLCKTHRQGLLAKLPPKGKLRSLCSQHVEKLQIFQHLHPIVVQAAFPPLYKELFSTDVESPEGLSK
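ROR gamma transcriptional activity was tracked as Gal4-UAS luciferase output in stably transfected Drosophila Schneider cells, with compound added 1 hr before 700 uM copper sulfate induction and a 20 hr ambient-temperature incubation.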
Giardia kill: Small Molecules that selectively kill Giardia lamblia: qHTS. AID 540267, 2011. 340,000 compounds, 0.15% hits. activity change, % at 7.66 µM, hits read low. Giardia lamblia trophozoite viability; in the data active = activity change below about -80%; inconclusive = between about -30% and that limit;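 note: parasites exposed to compound for two days anaerobically before the ATP read; % is set by controls: 0 for no effect and ±100 for the full control effect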
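Giardia trophozoites, 100 cells per well, were exposed to compounds for 48 hrs at 37 deg C under anaerobic conditions; viability was then read as ATP content by bioluminescence after 15-30 min at room temperature.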
MCF10A rereplic: A quantitative high throughput screen for small molecules that induce DNA re-replication in MCF 10a normal breast cells; MCF 10A DNA re-replication, Hoechst nuclear intensity, 48 h; Potency, µM (top dose mostly 46.1 µM), for the others: at the highest dose activity, positive = re-replication, hits mostly activators; AID 624296, 2012; 350,000 compounds, 2.9% hits; note: potency is the fitted concentration of half-maximal effect; % of control where 0% means no effect; nearly all actives have a fitted effect of over 50% in size
An asterisk follows results filed as active; ? = inconclusive; nt = not tested or not shown; [ ] = another dose, or the depositor's remark. Only some compounds are listed: those with a hit (about 8.3% of all), similar ones and a draw of the others. Unless noted, calls come from the whole dose curve; as a rule, active = well fitted curve in the direction sought with a large enough effect; inconclusive = small, poorly fitted or top-dose-only effect, or another doubt; inactive = no such curve, though single readings can be large; an effect the other way counts as inactive or inconclusive.

SMILES | VP16 counter | BCR signal inh | SW480 rerep | RORg inh | Giardia kill | MCF10A rereplic
COc1cccc(-c2cc(C(=O)Nc3cccnc3)no2)c1 | -3% | ? | 5% | 20% | -9 | 9.2µM*
Cc1cnc(NC(=O)c2ccc(-c3ccc([N+](=O)[O-])cc3)o2)s1 | nt | 2% | -6% | nt | 16 | 3%
Cc1ccc(-n2c(-c3ccco3)nc3nc4ccccc4nc32)cc1 | 3% | -1% | 1µM* | 7% | 10 | ?
S=c1nccc(-c2ccc3c(c2)CCO3)[nH]1 | 6.3µM* | ? | -54% | 3.2µM* | 7 | 3%
CCN(CC)S(=O)(=O)c1ccc2nc(CCl)[nH]c2c1 | -19% | 1% | -13% | -8% | 18 | -2%
CC1=CC(C)(C)Nc2cc(C)c(C)cc21 | -6% | 4% | -3% | -28% | 10 | 9%
CN(C)C(=S)NC(=O)C12CC3(C)CC(C)(CC(C)(C3)C1)C2 | -23% | 3% | 2% | 2.5µM* | -16 | -5%
Cc1ccccc1NC(=O)c1nc[nH]c1C(=O)NCc1ccccc1 | 5µM* | ? | 2% | 2.8µM* | 18 | 20%
CC(C)C[C@H](NC(=O)c1nc[nH]c1C(=O)NCc1ccccc1)C(=O)OCc1ccccc1 | 11µM* | 1% | 61%[9.22 µM] | 4.5µM* | 51 | ?
CCOc1cc2c3c(c1)C1(Nc4ccccc4S1)C(=O)N3C(C)(C)CC2C (centres undefined) | 0% | ? | ? | 25% | 3 | 21µM*
O=C(C1CCC1)N1CCc2cc(S(=O)(=O)Nc3ccc4c(c3)OCCO4)ccc21 | 20µM* | -5% | -3% | ? | 9 | 3%
COC(=O)C/C=C\[C@@H](C)[C@@H](/C=N\OC[C@@H](O)COCc1ccco1)OC | -7%[10 µM] | nt | nt | 12%[10 µM] | nt | nt
Cc1nc(-c2ccc(S(=O)(=O)Nc3cc(S(=O)(=O)N(C)C)ccc3C)s2)cs1 | 0% | -3% | 5% | 16% | 6 | -3%
O=C(CNC(=O)c1ccccc1)N/N=C/c1ccc([N+](=O)[O-])s1 | -18% | ? | ? | 3% | -24 | ?
COc1ccc(CCN2C(=O)CSC2c2ccc(OC)c(OC)c2)cc1OC (centres undefined) | -13% | ? | -15% | 41% | 23 | 3%
CCNC(=S)NNC(=O)c1csc(CC)c1 | -23% | 4% | -1% | 4.5µM* | -11 | 5%
C=CCc1ccccc1OCC(O)CN1CCOCC1 (centres undefined) | nt | nt | 12µM* | nt | -16 | 9%
Cn1cnc([N+](=O)[O-])c1Sc1nc2ccccc2[nH]1 | -24% | ? | 20% | 2% | -18 | ?
O=C(/C=C/c1cccc2ccccc12)c1ccncc1 | 8.9µM* | ? | ? | -88% | ? | 12µM*
COc1ccccc1NS(=O)(=O)c1cccc(C(=O)OCc2nc3ccccc3s2)c1 | -3% | -2% | -3% | 37% | 5 | 5%
Cc1ccc2oc(C(=O)NCC3CCOCC3)c(C)c2c1 | 18% | -8% | -23% | -9% | -2 | -6%
CC(=O)OC(C)CS(=O)(=O)c1ccccc1 (centres undefined) | 10% | 1% | -3% | -26% | 7 | 20%
S=c1[nH]nc(-c2ccccc2)n1/N=C/c1cccs1 | -1%[0.365 µM] | ? | 1% | 4µM* | 2 | 28%
Cc1cc(C)nc(/N=C2\NC(=O)CC(C(=O)O)N2c2ccc(C)c(C)c2)n1 (centres undefined) | -7% | 7% | 7% | -9% | 15 | -38%
CCC(CO)Oc1cc(NC(=O)Cc2ccccc2F)c2ncn(C(C)C)c2c1 (centres undefined) | nt | -1% | 4% | nt | -9 | 16%
SMILES | VP16 counter | BCR signal inh | SW480 rerep | RORg inh | Giardia kill | MCF10A rereplic
Cc1cccc(NC(=S)N(CCCN2CCCC2)Cc2cccn2Cc2ccc(Cl)cc2)c1 | ? | ? | 5% | ? | 13 | ?
c1ccc(CN2CCC(Nc3nc(-c4ccccc4)nc4ccccc34)CC2)cc1 | -3% | ? | ? | -39% | 28 | ?
O=S(=O)(Nc1ccc(Cl)nn1)c1ccccc1 | 5% | -1% | ? | -4% | -22 | 13µM*
CC(C)=CCC/C(C)=C/CNC(=O)C[C@H]1C[C@H](C(=O)N2CCOCC2)[C@@]2(CCC3CCCC3)c3[nH]c4cc(CCC(=O)N(C)C)ccc4c3CCN2C1=O | nt | 5% | ? | nt | 1 | 15µM*
COc1ccc(-c2cn3cccnc3n2)cc1NC(=O)Nc1cc(C)ccc1C | nt | 0% | nt | nt | nt | nt
CC(C)(C)S(=O)(=O)N1Cc2ccc(CO)cc2[C@@H]1CCO | nt | nt | -26% | nt | 5 | -6%
O=C(N/N=C/c1ccccc1O)c1cc[n+]([O-])cc1 | -11% | 0% | 26µM* | ? | 24 | ?
COC(=O)[C@@H](NC(=O)N1CCN(C(=O)C2COc3ccccc3O2)CC1)C(C)C (some centres undefined) | 2% | -3% | 3% | -3% | -4 | 2%
COc1ccc(CC2(CO)CCN(CC3=Cc4cc(Cl)ccc4OC3)CC2)cc1 | -3% | 6% | ? | 30% | -22 | 23µM*
CCN(CC(=O)Nc1ccc(N2CCOCC2)cc1)C(=O)c1ccc(C#N)cc1 | 2% | 5% | -3% | 13% | -7 | -3%
C=CCNc1nc(N(c2ccccc2)c2ccccc2)nc(-n2ccnc2)n1 | -13% | 0% | -24% | 11µM* | -4 | ?
COc1ccc(NC(=O)c2cc(F)cc(F)c2)cc1S(=O)(=O)N1CCCCC1 | nt | 0% | 1% | nt | 4 | ?
Cc1c(C(C)CCCO)oc(=O)c2c1Oc1c(C)c(C(C)C[C@H](C)O)oc(=O)c1C2 (some centres undefined) | nt | -1% | -1% | nt | -5 | ?
Cc1ccc(-n2cc(CNCCn3nc(C)cc3C)c(-c3ccc(F)cc3)n2)cc1 | -5% | -8% | 18µM* | 4% | -14 | ?
CNC(=O)NC(=O)C(C)OC(=O)c1ccc(Cl)c(S(=O)(=O)Nc2ccc(F)cc2)c1 (centres undefined) | 2% | ? | 26% | 3% | 1 | 3%
Cc1c(/N=C(\[O-])Nc2ccc(Br)cc2)sn[n+]1C | ? | ? | ? | 1% | 1 | -4%
Cc1cc(Br)c2c(c1)/C(=C/C(=O)c1cccs1)C(=O)N2 | 18µM* | ? | ? | 11µM* | -1 | ?
Fc1cccc(/C=N/Nc2nncc3ccccc23)c1 | 10µM* | ? | -59% | 1.3µM* | ? | -1%
Cc1ccccc1C(=O)N1CCN(c2ccc(NC(=O)c3ccco3)cc2Cl)CC1 | 6.3µM* | ? | -2% | ? | 8 | ?
